# Measurements as given in the supplement of paper PMC8728848.
# Shown is part of a subset that was picked to be rich in the strongest signals.
# Columns and labels:
# Experiment in all cases: glycan array binding signal (z-score within array); higher = stronger binding
# Conditions in all cases: glycan notation: IUPAC condensed, linker removed
# [1] = molecular target: Gal(b1-4)GlcNAc(b1-3)Gal(b1-4)GlcNAc(b1-3)GalNAc
# Outline: (§1)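 The binding signal is a Z-score computed within each array. Data were drawn from 3228 arrays in the Consortium for Functional Glycomics database, restricted to those with a known protein sequence. Scores were averaged over arrays of the same protein sequence at different concentrations or buffers, and over linkers, and negative values can be taken as non-binding.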
# [2] = molecular target: Gal(b1-4)GlcNAc(b1-3)Gal(b1-4)GlcNAc(b1-3)[Gal(b1-4)GlcNAc(b1-3)Gal(b1-4)GlcNAc(b1-6)]GalNAc
# Outline: as §1
# [3] = molecular target: Gal(b1-4)GlcNAc(b1-3)Gal(b1-4)[Fuc(a1-3)]GlcNAc(b1-3)Gal(b1-4)[Fuc(a1-3)]GlcNAc
# Outline: as §1
# GalNAc(a1-3)GalNAc = molecular target: GalNAc(a1-3)GalNAc
# Outline: as §1
# GalNAc(b1-3)GlcNAc = molecular target: GalNAc(b1-3)GlcNAc
# Outline: as §1
# GalNAc(b1-4)GlcNAc = molecular target: GalNAc(b1-4)GlcNAc
# Outline: as §1
# GalNAc3S(b1-4)GlcNAc3S = molecular target: GalNAc3S(b1-4)GlcNAc3S
# Outline: as §1
# [4] = molecular target: GalNAc3S(b1-4)[Fuc(a1-3)]GlcNAc
# Outline: as §1
# [5] = molecular target: GlcA3S(b1-3)Gal(b1-4)GlcNAc(b1-3)Gal(b1-4)Glc
# Outline: as §1
# [6] = molecular target: GlcNAc(a1-4)Gal(b1-4)GlcNAc
# Outline: as §1
# [7] = molecular target: GlcNAc(a1-4)Gal(b1-4)GlcNAc(b1-3)Gal(b1-4)[Fuc(a1-3)]GlcNAc(b1-3)Gal(b1-4)[Fuc(a1-3)]GlcNAc
# Outline: as §1
# [8] = molecular target: GlcNAc(b1-3)Gal(b1-4)GlcNAc(b1-2)Man(a1-3)[GlcNAc(b1-3)Gal(b1-4)GlcNAc(b1-2)Man(a1-6)]Man(b1-4)GlcNAc(b1-4)[Fuc(a1-6)]GlcNAc
# Outline: as §1
# [9] = molecular target: GlcNAc(b1-3)Gal(b1-4)GlcNAc(b1-2)[GlcNAc(b1-3)Gal(b1-4)GlcNAc(b1-6)]Man(a1-6)[GlcNAc(b1-3)Gal(b1-4)GlcNAc(b1-2)Man(a1-3)]Man(b1-4)GlcNAc(b1-4)GlcNAc
# Outline: as §1
# [10] = molecular target: GlcNAc(b1-3)Gal(b1-4)GlcNAc(b1-3)Gal(b1-4)GlcNAc(b1-2)[GlcNAc(b1-3)Gal(b1-4)GlcNAc(b1-3)Gal(b1-4)GlcNAc(b1-6)]Man(a1-6)[GlcNAc(b1-3)Gal(b1-4)GlcNAc(b1-3)Gal(b1-4)GlcNAc(b1-2)Man(a1-3)]Man(b1-4)GlcNAc(b1-4)[Fuc(a1-6)]GlcNAc
# Outline: as §1
# [11] = molecular target: GlcNAc(b1-3)Gal(b1-4)GlcNAc(b1-3)Gal(b1-4)GlcNAc(b1-3)Gal(b1-4)GlcNAc(b1-3)Gal(b1-4)GlcNAc(b1-2)Man(a1-3)[GlcNAc(b1-3)Gal(b1-4)GlcNAc(b1-3)Gal(b1-4)GlcNAc(b1-3)Gal(b1-4)GlcNAc(b1-3)Gal(b1-4)GlcNAc(b1-2)Man(a1-6)]Man(b1-4)GlcNAc(b1-4)[Fuc(a1-6)]GlcNAc
# Outline: as §1
# [12] = molecular target: Man(a1-2)Man(a1-3)[Man(a1-6)]Man(a1-6)[Man(a1-2)Man(a1-3)]Man(b1-4)GlcNAc(b1-4)GlcNAc
# Outline: as §1
# [13] = molecular target: Man(a1-2)Man(a1-6)[Man(a1-3)]Man(a1-6)[Man(a1-2)Man(a1-2)Man(a1-3)]Man
# Outline: as §1
# Man(a1-6)Man = molecular target: Man(a1-6)Man
# Outline: as §1
# [14] = molecular target: Neu5Ac(a2-3)Gal(b1-3)GalNAc(b1-4)[Neu5Ac(a2-3)]Gal(b1-4)Glc
# Outline: as §1
# [15] = molecular target: Neu5Ac(a2-3)Gal(b1-3)[Fuc(a1-4)]GlcNAc(b1-3)Gal(b1-4)[Fuc(a1-3)]GlcNAc
# Outline: as §1
# [16] = molecular target: Neu5Ac(a2-3)Gal(b1-4)GlcNAc
# Outline: as §1
# [17] = molecular target: Neu5Ac(a2-3)Gal(b1-4)GlcNAc(b1-2)Man(a1-3)[GlcNAc(b1-4)][Neu5Ac(a2-3)Gal(b1-4)GlcNAc(b1-2)Man(a1-6)]Man(b1-4)GlcNAc(b1-4)GlcNAc
# Outline: as §1
# [18] = molecular target: Neu5Ac(a2-3)Gal(b1-4)GlcNAc(b1-2)Man(a1-3)[Neu5Ac(a2-3)Gal(b1-4)GlcNAc(b1-2)Man(a1-6)]Man(b1-4)GlcNAc(b1-4)GlcNAc
# Outline: as §1
# [19] = molecular target: Neu5Ac(a2-3)Gal(b1-4)GlcNAc(b1-2)[Neu5Ac(a2-3)Gal(b1-4)GlcNAc(b1-6)]Man(a1-6)[Neu5Ac(a2-3)Gal(b1-4)GlcNAc(b1-2)Man(a1-3)]Man(b1-4)GlcNAc(b1-4)GlcNAc
# Outline: as §1
# [20] = molecular target: Neu5Ac(a2-3)Gal(b1-4)GlcNAc(b1-3)GalNAc
# Outline: as §1
# [21] = molecular target: Neu5Ac(a2-3)Gal(b1-4)[Fuc(a1-3)]GlcNAc(b1-3)Gal(b1-4)GlcNAc
# Outline: as §1
# [22] = molecular target: Neu5Ac(a2-6)Gal(b1-4)GlcNAc(b1-2)Man(a1-3)Man(b1-4)GlcNAc(b1-4)GlcNAc
# Outline: as §1
# [23] = molecular target: Neu5Ac(a2-6)Gal(b1-4)GlcNAc(b1-2)[Neu5Ac(a2-6)Gal(b1-4)GlcNAc(b1-4)]Man(a1-3)[GlcNAc(b1-4)][Neu5Ac(a2-6)Gal(b1-4)GlcNAc(b1-4)Man(a1-6)]Man(b1-4)GlcNAc(b1-4)GlcNAc
# Outline: as §1
# [24] = molecular target: Neu5Ac(a2-6)Gal(b1-4)GlcNAc(b1-2)[Neu5Ac(a2-6)Gal(b1-4)GlcNAc(b1-6)]Man(a1-6)[Neu5Ac(a2-6)Gal(b1-4)GlcNAc(b1-2)Man(a1-3)][GlcNAc(b1-4)]Man(b1-4)GlcNAc(b1-4)GlcNAc
# Outline: as §1
# [25] = molecular target: Neu5Ac(a2-6)Gal(b1-4)GlcNAc(b1-3)Gal(b1-4)GlcNAc(b1-3)Gal(b1-4)GlcNAc(b1-2)Man(a1-3)[Neu5Ac(a2-6)Gal(b1-4)GlcNAc(b1-3)Gal(b1-4)GlcNAc(b1-3)Gal(b1-4)GlcNAc(b1-2)Man(a1-6)]GalNAc
# Outline: as §1
# [26] = molecular target: Neu5Ac(a2-6)Gal(b1-4)GlcNAc(b1-3)GalNAc
# Outline: as §1
# [27] = molecular target: Neu5Ac(a2-8)Neu5Ac(a2-8)Neu5Ac(a2-3)Gal(b1-4)Glc
# Outline: as §1
binder,measurement,setting,value
GS7807Q-bfa-507-19-507 (Bacteroides fragilis) (protein) ASCNKFDDLNTNPDAATKVTAPMLATKLILNITQQGSAKNFVYHSMLSKQIAWSENASDEQYNLFGRTDFDGYTILTNCQKMVDAANEGDKDSYAALAKFMKAYKLFYKSLEVGDIPYSDALKGEEGVQKPKYDTQKEVMRQVLEDLEEAYTLFSSGSDFDGDPIFGGDTENWKKTVVAFELKVLTHLCKKDTDADLKVKERFARLVSSGSLMTSNADNFQLVYSNKAGQLYPFYYTQNKHSDYLMMSSVIIDNLKKFNDYRMFYYASPAKAQTDKGIKDSEWDAYLSIDPSDSYSNISVLYGKGEFCLANLRYTRVPEGEPLMRLSYAEQNFILAEGAVRGWISEDASTYYKKGIEASMNFIADNTPDKEEYTHGRTITQEYIQEYLAQPVIQLSGDKEKDLEMILLQRYLASFLQHPYDAYYDYRRTGYPVLPINPSTNLNTEKNKIPTRWMYPEAEFSYNPDNANEAVQRQYNGSDDVNKLMWILQ,glycan array binding signal (z-score),[1],-0.268
same,glycan array binding signal (z-score),[2],-0.074
same,glycan array binding signal (z-score),[3],-0.174
same,glycan array binding signal (z-score),GalNAc(a1-3)GalNAc,-0.06
same,glycan array binding signal (z-score),GalNAc(b1-3)GlcNAc,-0.454
same,glycan array binding signal (z-score),GalNAc(b1-4)GlcNAc,3.09
same,glycan array binding signal (z-score),GalNAc3S(b1-4)GlcNAc3S,-0.279
same,glycan array binding signal (z-score),[4],-0.654
same,glycan array binding signal (z-score),[5],0.23
same,glycan array binding signal (z-score),[6],-0.604
same,glycan array binding signal (z-score),[7],3.02
same,glycan array binding signal (z-score),[8],2.43
same,glycan array binding signal (z-score),[9],1.65
same,glycan array binding signal (z-score),[10],2.73
same,glycan array binding signal (z-score),[11],-0.41
same,glycan array binding signal (z-score),[12],-0.639
same,glycan array binding signal (z-score),[13],0.113
same,glycan array binding signal (z-score),Man(a1-6)Man,0.531
same,glycan array binding signal (z-score),[14],-0.316
same,glycan array binding signal (z-score),[15],-0.38
same,glycan array binding signal (z-score),[16],-0.496
same,glycan array binding signal (z-score),[17],-0.905
same,glycan array binding signal (z-score),[18],-0.347
same,glycan array binding signal (z-score),[19],1.35
same,glycan array binding signal (z-score),[20],-0.737
same,glycan array binding signal (z-score),[21],-0.425
same,glycan array binding signal (z-score),[22],-0.09
same,glycan array binding signal (z-score),[23],0.481
same,glycan array binding signal (z-score),[24],0.863
same,glycan array binding signal (z-score),[25],3.17
same,glycan array binding signal (z-score),[26],0.841
same,glycan array binding signal (z-score),[27],-0.141
